BAZ2B inh – BAZ2B (human) inhibition | Q9UIF8 | AlphaScreen BAZ2B-H3K14Ac peptide displacement | Potency, µM (titrated, usually from 114 µM), for the others: top-dose activity change, negative = inhibition, usual class: inhibitors | 4.4% of 360,000 active; note: potency is the fitted concentration of half-maximal effect; % is set by controls: 0 for no effect and ±100 for the full control effect; nearly all actives have a fitted effect of over 60% in size
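In this displacement format the biotinylated H3(5-23) peptide acetylated at Lys14 serves as ligand at 50 nM, with BAZ2B at 50 nM in PBS pH 7.4 containing 0.01% Tween-20. Donor and acceptor beads are 10 ug/mL final.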
G9a inh – blocks human histone lysine methyltransferase G9a; G9a H3K9 monomethylation, AlphaScreen, 2 h; Potency, µM (doses to about 102 µM), without a hit: top-dose activity, negative = inhibition, most hits filed as inhibitors; 8.8% of 350,000 active; note: potency is the fitted concentration of half-maximal effect; % is set by controls: 0 for no effect and ±100 for the full control effect; nearly all actives have a fitted effect of over 75% in size
Target sequence (Q96KQ7 913-1193 limits assumed): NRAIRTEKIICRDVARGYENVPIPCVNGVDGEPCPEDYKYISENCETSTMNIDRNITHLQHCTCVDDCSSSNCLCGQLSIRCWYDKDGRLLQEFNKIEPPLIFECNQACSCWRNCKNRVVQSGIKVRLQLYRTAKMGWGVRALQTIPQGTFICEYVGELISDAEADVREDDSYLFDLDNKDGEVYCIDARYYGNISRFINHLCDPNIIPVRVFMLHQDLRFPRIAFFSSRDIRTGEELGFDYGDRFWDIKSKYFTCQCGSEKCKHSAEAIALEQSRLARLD
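Chemiluminescent proximity detection of H3K9 monomethylation, read after 10 min bead incubation in the dark. Reaction: 20 nM G9a, 500 nM biotin-H3K9 peptide, 20 uM SAM cofactor, 2 h, room temperature, following 15 min enzyme-compound preincubation.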
L3MBTL1 block – L3MBTL1 (human) inhibition. AlphaScreen L3MBTL1–H3K9me1 peptide binding. Potency, µM (highest dose often 57.1 µM), inactives show at the highest dose activity, negative = inhibition, hits mostly inhibitors. 0.66% of 230,000 active; note: potency is the fitted concentration of half-maximal effect; % is set by controls: 0 for no effect and ±100 for the full control effect; nearly all actives have a fitted effect of over 60% in size
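First, the protein-peptide complex forms for 30 min at room temperature (L3MBTL1 50 nM, biotinylated H3K9me1 peptide 75 nM). Next, compounds are pin-transferred and incubated 30 min. Finally, AlphaScreen beads are added and read after 30 min.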
PI5P4K alpha inh – inhibitors of human PI5P4K alpha; max response, %; 1.2% of 330,000 active; PI5P4Kalpha enzyme, ADP-Glo luminescence, 60 min; stronger effect = lower value; P48426; active = max response of -50% or lower; inconclusive = between -30% and -50%; inactive = -30% or higher; note: value at the top dose of about 77 µM; % is set by controls: 0 for no effect and ±100 for the full control effect
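ADP-Glo luminescence end-point after a 60 min room-temperature kinase reaction. PI5P4Kalpha and substrate in HEPES pH 7.4 buffer with EGTA, 0.1% CHAPS and 5% DMSO; ATP at 5 microM final.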
JMJD2A Tudor inh – JMJD2A Tudor domain (human) inhibition; AlphaScreen JMJD2A-Tudor / H3K4me3 peptide binding; Potency, µM (series often up to 114 µM), for inactives: top-dose activity change, negative = inhibition, most hits filed as inhibitors; 4.4% of 390,000 active; AID 504339; note: potency is the fitted concentration of half-maximal effect; % is set by controls: 0 for no effect and ±100 for the full control effect; nearly all actives have a fitted effect of over 50% in size
HP1b chromo inh – blocks HP1-beta chromodomain binding to methylated histone tails; P83916; AID 540317; Potency, µM (doses to about 114 µM), inactives show top-dose activity change, negative = inhibition, actives largely listed as inhibitors; 0.56% of 390,000 active; AlphaScreen HP1-beta / biotin-H3K9me3 peptide binding; note: potency is the fitted concentration of half-maximal effect; nearly all actives have a fitted effect of over 70% in size
Target sequence (P83916 whole entry, looked up): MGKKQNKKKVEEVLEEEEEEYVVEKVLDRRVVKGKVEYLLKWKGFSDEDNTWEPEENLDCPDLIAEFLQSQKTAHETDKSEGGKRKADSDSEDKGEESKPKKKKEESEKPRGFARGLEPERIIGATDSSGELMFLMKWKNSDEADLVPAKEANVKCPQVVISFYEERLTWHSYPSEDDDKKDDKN
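AlphaScreen: HP1-beta (50 nM) preformed 30 min with biotin-H3(1-18)K9me3 peptide (50 nM) in PBS pH 7.4, 0.01% Tween-20. Compound added for 30 min at RT, then streptavidin donor/nickel chelate acceptor beads (10 ug/mL) for 30 min.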
Numbers without * were called inactive; ? = inconclusive; · = no result shown; [ ] = another dose, or the depositor's remark. Only some compounds are listed: those with a hit (about 11% of all), similar ones and a draw of the others. Unless noted, calls come from the whole dose curve; as a rule, active = well fitted inhibition curve with a large enough effect; inconclusive = small, poorly fitted or top-dose-only effect; inactive = no such curve, though single readings can be large or run the other way.

SMILES | BAZ2B inh | G9a inh | L3MBTL1 block | PI5P4K alpha inh | JMJD2A Tudor inh | HP1b chromo inh
Cn1c(C(=O)N2CCCC(C(=O)NCc3ccc4c(c3)OCO4)C2)cc2sccc21 (stereo not given) | ? | 50.1µM* | · | -0.4 | -13.4% | 10.4%
CCOC(=O)C1=C(CS(=O)(=O)c2ccc(C)cc2)NC(=O)NC1c1ccc(C(C)C)cc1 (stereo not given) | -13.2% | -4.5%[59 µM] | · | · | -20.2% | 32.8%
CC(C)(C)SCCNS(=O)(=O)c1ccc(Cl)cc1 | -1.1% | 35.7%[12.7 µM] | 5.0% | -4.9 | 17.8µM* | -14.1%
Cn1c(SCC#N)nnc1-c1cnccn1 | 1.1% | 1.41µM* | -0.5% | · | -10.6% | 24.6%
CCCNc1nc(C)c(C(C)=O)cc1C#N | 50.1µM* | 0.1% | · | 1.4 | -6.6% | 31.6%
CCC(C)NC(=O)c1sc2nc(C)c(C(=O)Nc3ccc(C)cc3C)c(-c3ccccc3Cl)c2c1N (stereo not given) | 12.1% | 11.3%[59 µM] | · | · | 2.0% | 43.8%
COc1ccc(C2=NOC3(CC(=O)N(c4ccc(F)cc4)C3=O)C2)cc1 (stereo not given) | -18.7% | 50.1µM* | -11.3% | -11.8 | -14.0% | 29.5%
COc1ccc(NCC(=O)N/N=C/C=C/c2ccccc2[N+](=O)[O-])cc1 | 39.8µM* | 11.2µM* | -5.0% | 9.5 | 79.4µM* | -36.7%
COc1ccc(C(CNC(=O)C(Cc2ccccc2)NC(N)=O)N(C)C)cc1 (stereo not given) | -14.6% | 39.8µM* | · | 3.2 | -9.7% | 27.6%
O=C(Nc1ccncc1)c1ccc(Cl)c(S(=O)(=O)N2CCc3ccccc32)c1 | 50.1µM* | ? | -10.8% | -4.3 | ? | -16.9%
COc1ccc2nc(N=NC3=C(O)CC(C)(C)CC3=O)sc2c1 | 39.8µM* | ? | · | -13.6 | ? | ?
O=C(Nc1ccc(N2CCOCC2)cc1)Nc1ccc(Cl)c(Cl)c1 | -9.9% | 7.08µM* | · | · | -32.1% | 20.4%
Cc1cc(C)c2[nH]c(C(=O)Nc3ccc4c(c3)OCO4)cc2c1 | 50.1µM* | 17.8µM* | ? | ? | 56.2µM* | -19.9%
CC(=O)NC1=NC(=O)/C(=C/c2cc(C)n(-c3cccc(C(=O)O)c3)c2C)S1 | 15.8µM* | 20µM* | · | ? | ? | ?
CCOC(=O)c1c(C)[nH]c(CCC(=O)NCc2ccc(CC)cc2)c1C | 2.9% | -1.9%[59 µM] | · | · | -6.5% | 22.2%[57 µM]
CC([NH2+][O-])C(C)(C)NO (stereo not given) | ? | 17.8µM* | 7.8% | 6.5 | 22.4µM* | ?
COc1ccccc1CNC(=O)CCCc1nnc2n(CC(C)C)c(=O)c3sccc3n12 | 14.7% | 23.9%[59 µM] | · | · | 22.7% | 73.4%
CNC(=O)c1cnn2c(C)cc(C)nc12 | · | · | · | · | -21.3% | ·
CCCCn1c(Cc2ccccc2)n[nH]c1=S | -3.4% | 12.6µM* | -2.1% | -2.2 | 3.98µM* | ?
CC(NS(C)(=O)=O)C(c1cccs1)N1CCN(Cc2ccccc2)CC1 (stereo not given) | 9.9% | -16.6%[59 µM] | 2.0% | 5.2 | -22.4% | 26.3%
Cc1nc(Nc2ccc(C(=O)O)cc2)sc1-c1ccccc1 | -34.3% | -38.8% | -25.2% | ? | ? | 9.6%
O=C(NCCc1ccc(Cl)cc1)C(=O)NCC(c1ccco1)S(=O)(=O)c1ccc(Cl)cc1 (stereo not given) | -2.2% | 12.1%[59 µM] | · | · | 8.8% | 39.6%
O=C(CNS(=O)(=O)c1cccs1)N1CCN(c2cccc(C(F)(F)F)c2)CC1 | 2.5% | -4.6%[59 µM] | · | · | -8.4% | 28.5%[57 µM]
COc1cccc(CNc2ccc3[nH]c(=O)[nH]c3c2)c1OCc1ccccc1F | 28.2µM* | 44.7µM* | ? | 2.1 | 44.7µM* | 31.6µM*
CN1CCN(S(=O)(=O)c2cccc(C(=O)N(C)CC(=O)Nc3ccc(F)c(F)c3F)c2)CC1 | ? | 1.78µM* | 7.4% | -1.7 | -21.4% | 14.5%
SMILES | BAZ2B inh | G9a inh | L3MBTL1 block | PI5P4K alpha inh | JMJD2A Tudor inh | HP1b chromo inh
c1cn(-c2ncnc3sc4c(c23)CCCC4)cn1 | 3.9% | -8.5% | -4.6% | -9.8 | -8.7% | 20.1%
Cc1c(C)c2ccc(OCC(=O)NCCCn3ccnc3)cc2oc1=O | -17.4%[57.1 µM] | 1.1% | · | 9.9 | 22.4µM* | 42.5%
COc1cc(C2c3c([nH]c(=O)[nH]c3=O)Nc3ccc4ccccc4c32)ccc1O (stereo not given) | ? | 50.1µM* | ? | -6.4 | ? | ?
CCOC(=O)c1ccc(N2C(=O)c3[nH]nc(-c4ccccc4)c3C2c2ccc(CC)cc2)cc1 (stereo not given) | · | -27.9%[59 µM] | · | · | -31.0% | 28.6%
CCOC(=O)CCn1cnc2onc(-c3cc(OC)ccc3Cl)c2c1=O | -3.3% | -2.8%[59 µM] | · | · | -7.0% | 35.8%
O=[N+]([O-])c1ccccc1Nc1c2ccccc2nc2ccccc12 | -25.0% | 8.8% | -18.1% | 6.3 | -22.8% | 13.3%
CCc1cccc(C)c1NC(=O)Cn1ccn(Cc2ccc(Cl)cc2)c(=O)c1=O | -1.2% | -4.1%[59 µM] | · | · | -20.1% | -0.5%
Cc1ccc(-c2csc3ncnc(SCC(=O)O)c23)cc1 | -9.4% | · | 10.2% | -70.1* | 1.8% | 17.3%
CCN1C(=O)/C(=C\c2nc3ccccc3c(=O)n2CC)c2ccccc21 | 44.7µM* | 63.1µM* | -11.8% | 1.5 | 15.8µM* | ?
O=C(NNc1c(Cl)cccc1Cl)c1cccs1 | 24.9% | 11.2µM* | -7.8% | 6.4 | ? | 14.1%
COc1ccc(-n2nnnc2SCC(=O)N2CCN(C(=O)c3ccco3)CC2)cc1OC | -8.1% | -10.4%[59 µM] | · | ? | ? | -15.7%
CS(=O)(=O)c1ccc(C(=O)N(Cc2ccccc2)c2ccccc2)cc1 | -3.4% | 44.7µM* | · | -2.5 | -20.5% | 3.8%
CN(C)CCCN(C(=O)CCc1ccccc1)c1nc2c(F)cccc2s1 | -27.9% | ? | -14.7% | 13.5 | -22.8% | 22.2%
C#CCOCCOCCOCCNc1nc(N2CCN(C(=O)[C@H](CCC(=O)O)n3cc(C(N)Cc4ccc(O)cc4)nn3)CC2)nc(N2CCN(C(=O)[C@H](Cc3cc4ccccc4[nH]3)n3cc(C(N)CC(C)C)nn3)CC2)n1 (stereo not given in full) | 79.4µM* | 4.7%[12.7 µM] | ? | · | · | ·
CCn1c(C)c(C)c2cc(C(=O)NCc3ccc(F)cc3)ccc21 | ? | -36.2%[59 µM] | · | · | ? | -1.9%
CC(NC(=O)Cc1ccc(NC(=O)N2CCSc3ncccc32)cc1)c1ccccc1 (stereo not given) | -13.1% | ? | · | · | -5.9% | 36.3%
CCN(CC)c1cc(NCCO)c([N+](=O)[O-])c2nonc12 | -11.2% | · | 6.4% | -0.8 | -13.9% | 28.1%
Cn1cccc1CNCc1ccccc1Cl | -38.2% | -7.7%[2.33 µM] | -4.3% | · | ? | 0.1%
OC1CC2CCC(C1)N2CCCN1c2ccccc2Sc2ccc(Cl)cc21 (stereo not given) | · | · | · | 2.6 | ? | -4.4%[57 µM]

Source: PubChem BioAssay
